TSHR antag: Antagonists of the Thyroid Stimulating Hormone Receptor: HTS campaign. Thyrotropin receptor (Homo sapiens), P16473. TSHR-expressing cells, TSH-stimulated cAMP HTRF, 2 h; active compounds read low. activity change, negative = inhibition, % at 11.5 µM. hit rate 0.2% among 330,000. AID 504810, 2011;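 active = activity change below a set negative limit, meaning inhibition stronger than a set level, cut at about -70% in these data; inconclusive = activity change between two set negative limits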
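TSHR-expressing cells were treated with compounds, then stimulated with TSH at EC80 (4nM final) for 2 hours at 37 deg C. Cellular cAMP was measured by HTRF competition between lysate cAMP and cAMP-d2 for a cryptate-labelled anti-cAMP antibody.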
DRD3 agonist: qHTS of D3 Dopamine Receptor Agonist: qHTS; D3R DiscoveRx beta-arrestin cells, luminescence, 90 min; max activation, %; hit rate 0.58% among 410,000; AID 652048, 2013; in the data active = max activation above about 30%
Target sequence (P35462 whole entry, looked up): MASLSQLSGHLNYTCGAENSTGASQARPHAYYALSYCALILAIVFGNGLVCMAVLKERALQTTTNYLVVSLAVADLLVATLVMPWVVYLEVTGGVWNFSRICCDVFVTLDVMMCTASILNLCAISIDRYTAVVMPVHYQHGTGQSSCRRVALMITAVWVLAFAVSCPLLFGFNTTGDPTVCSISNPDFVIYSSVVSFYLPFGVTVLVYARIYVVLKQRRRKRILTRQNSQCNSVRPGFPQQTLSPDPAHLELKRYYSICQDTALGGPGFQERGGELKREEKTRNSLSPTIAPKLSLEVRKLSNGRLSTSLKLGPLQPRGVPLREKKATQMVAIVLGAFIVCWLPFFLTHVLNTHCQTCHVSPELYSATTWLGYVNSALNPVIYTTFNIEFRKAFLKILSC
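Cells at 1500/well, incubated overnight, then treated with pinned compounds (dopamine as control) for 90 min at 37 degrees C. DiscoveRx reagent added for 30 - 60 minutes at room temperature; luminescence read.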
DRD3 antagonist: qHTS of D3 Dopamine Receptor Antagonist: qHTS. D(3) dopamine receptor (Homo sapiens), P35462. D3R cells, DiscoveRx beta-arrestin luminescence, antagonist mode; active compounds read low. max response, negative = inhibition, %. hit rate 2.5% among 360,000; in the data active = max response below about -50%; inconclusive = no clear call, values can overlap the other calls
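Cells plated overnight at 1500 cells/well, then exposed to library compounds with dopamine controls for 90 minutes at 37 degrees C. DiscoveRx reagent added for 30–60 minutes at room temperature; luminescence read, quantitative HTS format.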
B2AR arrestin: qHTS assay of beta-arrestin-biased ligands of beta2-adrenergic receptor | Beta-2 adrenergic receptor (Homo sapiens), P07550 | beta-arrestin recruitment to beta2AR, cell-based reporter | Potency, µM (titrated, usually from 46.1 µM), actives largely listed as activators | hit rate 0.02% among 330,000; active = well fitted activation curve with a large enough effect; inconclusive = small, poorly fitted or top-dose-only effect; note: nearly all actives have a fitted effect of over 65% in size
Of the large screens only hits and unclear results are named; the others gave an inactive call; ! = repeats disagree. A selection: hits, their analogues and other compounds. The true share with any hit is near 2.9%.

Cc1cccc(NC(=S)NC2CC3CCCC(C2)N3Cc2cccs2)c1C (stereo not given)	DRD3 antagonist -72
CCOC(=O)c1c(CN2CCCCC2)n(C)c2cc(Br)c(O)c(CN(C)C)c12	DRD3 antagonist -68
C=CCc1cccc(C=NNC(=O)CN2CCN(Cc3ccccc3)CC2)c1O	none (no result: DRD3 agonist, DRD3 antagonist, B2AR arrestin)
O=C(/C=C/c1ccc2c(c1)OCO2)Nc1nc(-c2ccccc2)cs1	TSHR antag -79
COc1cc(OC)cc(-c2nc3ccccc3c(=O)n2OC(=O)c2ccc(C)c(C)c2)c1	DRD3 agonist 30.0
CCCCCc1cc(=O)oc2c(C(CCN3CCCCC3)c3ccc(OC)cc3)c(OC)cc(OC)c12 (stereo not given)	DRD3 antagonist inconclusive
COc1cc(NC(=S)NC(=O)c2ccco2)ccc1NC(=O)C(C)C	none
CC(C)(C)c1ccc(CN2C3=NCCCN3c3ccccc32)cc1	DRD3 antagonist -62.7
Cc1cc2oc(C(=O)N(Cc3ccccc3F)C3CCS(=O)(=O)C3)c(C)c2cc1Cl (stereo not given)	none (no result: TSHR antag, DRD3 antagonist, B2AR arrestin)
Nc1c(C(=O)c2ccc(Cl)cc2)sc2c1c(=O)[nH]c(=O)n2-c1ccccc1	none
CC(C)CCNc1ncnc2c1nnn2Cc1ccccc1	none
O=c1oc(-c2cccs2)nc2c1cnn2-c1ccccc1	DRD3 antagonist -56
CCOc1cccc(Cc2c[nH]c(=O)[nH]c2=O)c1	DRD3 antagonist inconclusive (no result: TSHR antag, B2AR arrestin)
CN(C)c1ccc(N=Nc2ccccc2Br)cc1	none
O=C(CCn1c(=O)c2ccccc2n(CC(=O)Nc2cccc(F)c2)c1=O)NCCc1ccccc1	none (no result: TSHR antag, DRD3 antagonist, B2AR arrestin)
CCN1CCN(/C=N/c2nc3c(s2)CCCC3)CC1	DRD3 antagonist -75
O=C(Nc1nnc(-c2ccccc2)s1)c1cc(S(=O)(=O)N2CCOCC2)c(Cl)cc1Cl	DRD3 antagonist -70.1
CCN(CC)S(=O)(=O)c1ccc(S(=O)(=O)Nc2ccc(C(=O)N3CCCC3)cc2)cc1	DRD3 antagonist -56
CCCCNc1c(-c2ccc(OC)c(Sc3ccc(OC)cc3)c2)nc2ccccn12	none
CCOC(=O)c1oc2ccccc2c1CN1CCN(c2ccccc2)CC1	DRD3 antagonist -77
COc1ccc(NC(=O)/C(Cl)=C(/Cl)S(=O)Cc2ccccc2)cn1 (stereo not given)	DRD3 antagonist -131, B2AR arrestin inconclusive
C=C1CC2C3CCC4=CC(=O)C=C[C@]4(C)[C@@]3(F)[C@@H](O)C[C@]2(C)[C@@]1(O)C(=O)COC(C)=O (stereo not given in full)	none (no result: TSHR antag, DRD3 antagonist, B2AR arrestin)
Cc1ccc(C(=O)Cc2nc3ccccc3[nH]2)cc1	DRD3 antagonist -50.5
CCOc1ccccc1N1CCN(Cc2ccc(Br)s2)CC1	DRD3 antagonist -95
Clc1ccc(OCCN2CCCCC2)cc1Cl	DRD3 antagonist -78.8
CN1CCN(c2ccc(-c3cc(NC=O)c4ncc(-c5ccccc5)n4c3)cc2)CC1	DRD3 antagonist -54 (no result: TSHR antag, B2AR arrestin)
CN1CCN(c2ccc(CNC(=O)c3cccc4c(-c5ccc(F)c(F)c5)coc34)cc2)CC1	DRD3 antagonist -83 (no result: TSHR antag, B2AR arrestin)
CCOC(=O)CSC1=NC(=O)/C(=C\c2ccc(Cl)cc2)S1	DRD3 antagonist -78
O=C(CSc1nc2sc3c(c2c(=O)[nH]1)CCCC3)Nc1ccccc1F	none (no result: TSHR antag, DRD3 antagonist, B2AR arrestin)
CN1CCN(C(c2ccc(Cl)cc2)c2cc(Cl)c3cccnc3c2O)CC1 (stereo not given)	DRD3 antagonist -99
CCCCNS(=O)(=O)CCNCc1ccco1	DRD3 agonist 43
CN(C)c1ccc(N=Cc2ccco2)cc1	TSHR antag -74
COc1ccc2[nH]c(C(=O)NCCc3ccccc3)cc2c1	none
CCCCNc1c(-c2ccc(SC(C)CC)c(OC)c2)nc2ccc(Cl)cn12 (stereo not given)	none
CCOC(=O)C(=CNc1ccc2c(c1)CCN2C(C)=O)C(=O)OCC	DRD3 agonist 32
O=C(CCCN1CCC(c2ccccc2)C1)c1ccc2c(c1)OCCO2 (stereo not given)	DRD3 antagonist -82
Cc1ccc(CNC(=O)c2ccc(CSCc3c(F)cccc3Cl)o2)cc1	none (no result: TSHR antag, DRD3 antagonist, B2AR arrestin)
OC(COc1ccccc1F)CN1CCC(Cc2ccccc2)CC1 (stereo not given)	DRD3 antagonist -81
CCOCCCNC(=O)Cn1ncc2c([nH]c3ccc(C)cc32)c1=O	none (no result: TSHR antag, DRD3 antagonist, B2AR arrestin)

Assay outcomes deposited in PubChem by National Center for Advancing Translational Sciences (NCATS).
